Laboratory results as given in PubChem BioAssay.
Values joined by “and” are separate entries in the source; they are usually repeats but may differ in a detail not shown here. Identical values can stand only once. Results filed as inconclusive are left out. Active and inactive are the calls of the source.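 Rule for the calls, unless noted: active = mean z-score across replicates of 1.96 or higher in either the MELAS or the Rieske mutant cell line; inactive = the rest.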

Tests used:
[1] = viability loss in pontine glioma line – cell-based, SU-DIPG-XXV, MIPE5.0, CellTiter-Glo, qHTS, dose response (AID 1347065; cut-off not given, nearly all actives have AC50 up to about 26 µM;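 note: cells exposed to compound for 48 hours before ATP readout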); details: CellTiter-Glo ATP luminescence
[2] = SU-DIPG-VI glioma cell viability, MIPE4.0 library, CellTiter-Glo luminescence, qHTS (AID 1347066; cut-off not given, nearly all actives have AC50 up to about 30 µM;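 note: cells exposed to compound for 48 hours before readout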); details: CellTiter-Glo ATP luminescence
[3] = SU-DIPG-XXV glioma cell viability, MIPE5.0 library, qHTS (AID 1347068; cut-off not given, nearly all actives have IC50 up to about 30 µM)
[4] = survival rescue of mitochondrial mutant cells in low glucose, primary screen, MELAS cybrids, Rieske KO mouse fibroblasts, CellTiter-Glo (AID 1508586);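 note: z relative to plate mean and SD of compound and empty wells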
[5] = target: NAD(+) hydrolase SARM1 (Homo sapiens) (UniProt Q6SZW1); test: SARM1 TIR NADase inhibitors, cell lysate, NAD-Glo luminescence (AID 1508614;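 active = compound whose remaining NAD level is above about 45 nM, limit read from the data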;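 note: higher remaining NAD means stronger inhibition of SARM1 NADase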); details: SAM-TIR HEK293T lysate NADase, at 1 µM, stronger effect = higher value
[6] = viability rescue of complex I mutant cybrids, primary screen, cell-based, galactose medium, ATP luminescence (AID 1645843;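 active = z-score of at least 1.8 in each of two replicates, scored against plate mean and spread of sample wells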;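 note: positive z means more ATP and so rescue of galactose-driven cybrid death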); details: complex I mutant cybrid cells, 72 h, stronger effect = higher value
[7] = phospholipid biosynthesis inhibitors in animal cells, primary screen, cell-based, LOPAC library, screen 4 (AID 1347384; call rule not given here); details: phospholipid biosynthesis inhibition screen, at 10 µM
[8] = JHH-DIPG-1 glioma cell viability, MIPE5.0 library, CellTiter-Glo luminescence, qHTS (AID 1347067; cut-off not given, nearly all actives have AC50 up to about 26 µM;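 note: cells exposed to compound for 48 hours before readout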); details: JHH-DIPG-1 glioma viability, CellTiter-Glo ATP luminescence
[9] = sensitizers of A549 cells to miR-34 induction, primary screen, imaging, A549 dox-inducible miR-34, nuclei and caspase counts (AID 1347080;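 active = compounds whose cell count with miR-34 switched on is under 0.7 times the count with it off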); details: A549 miR-34 inducible, Hoechst nuclei count, 48 h
[10] = target: Mitogen-activated protein kinase 7 (Homo sapiens) (UniProt Q13164); test: ERK5 transactivation activators in reporter cells, primary screen, cell-based, HTS (AID 1508626;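 active = luciferase signal above three times the same-plate solvent-only control wells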;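 note: luciferase driven by Gal4-ERK5 fusion binding five Gal4 sites before minimal TATA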); details: HeLa Gal4-ERK5 transactivation, 18 h, at 5 µM, stronger effect = higher value
[11] = MELAS cybrid survival, CellTiter-Glo 48 h, stronger effect = higher value
[12] = Rieske KO mouse fibroblast survival, CellTiter-Glo 72 h
[13] = stronger effect = lower value, cell number ratio, induced over uninduced
[14] = measured here: relative caspase fold change +Dox/-Dox
[15] = measured here: total cells with miR-34 induction, stronger effect = lower value
[16] = measured here: total cells without miR-34 induction

Chain of NAD(+) hydrolase SARM1 (Homo sapiens) (Q6SZW1 whole entry, looked up): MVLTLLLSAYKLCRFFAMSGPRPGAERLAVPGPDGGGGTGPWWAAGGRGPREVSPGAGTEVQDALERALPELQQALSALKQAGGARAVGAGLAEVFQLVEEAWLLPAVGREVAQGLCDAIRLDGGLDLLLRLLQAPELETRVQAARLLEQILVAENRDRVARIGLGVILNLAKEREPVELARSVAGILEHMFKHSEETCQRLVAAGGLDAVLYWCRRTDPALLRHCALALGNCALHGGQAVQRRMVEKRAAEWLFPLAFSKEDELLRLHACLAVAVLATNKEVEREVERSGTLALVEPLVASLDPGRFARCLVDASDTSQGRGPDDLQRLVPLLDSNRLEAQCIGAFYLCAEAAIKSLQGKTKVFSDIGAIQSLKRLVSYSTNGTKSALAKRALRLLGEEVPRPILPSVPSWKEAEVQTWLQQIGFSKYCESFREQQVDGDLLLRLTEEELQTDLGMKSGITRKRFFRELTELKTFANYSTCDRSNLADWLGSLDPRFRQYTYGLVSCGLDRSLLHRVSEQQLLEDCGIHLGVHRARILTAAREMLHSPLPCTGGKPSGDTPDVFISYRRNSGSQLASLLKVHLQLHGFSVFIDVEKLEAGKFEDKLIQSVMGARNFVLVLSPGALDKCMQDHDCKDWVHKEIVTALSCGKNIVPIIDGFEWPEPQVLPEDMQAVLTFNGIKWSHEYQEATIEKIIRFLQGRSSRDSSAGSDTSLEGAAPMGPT
Chain of Mitogen-activated protein kinase 7 (Homo sapiens) (Q13164 whole entry, looked up, the tested form may be a part): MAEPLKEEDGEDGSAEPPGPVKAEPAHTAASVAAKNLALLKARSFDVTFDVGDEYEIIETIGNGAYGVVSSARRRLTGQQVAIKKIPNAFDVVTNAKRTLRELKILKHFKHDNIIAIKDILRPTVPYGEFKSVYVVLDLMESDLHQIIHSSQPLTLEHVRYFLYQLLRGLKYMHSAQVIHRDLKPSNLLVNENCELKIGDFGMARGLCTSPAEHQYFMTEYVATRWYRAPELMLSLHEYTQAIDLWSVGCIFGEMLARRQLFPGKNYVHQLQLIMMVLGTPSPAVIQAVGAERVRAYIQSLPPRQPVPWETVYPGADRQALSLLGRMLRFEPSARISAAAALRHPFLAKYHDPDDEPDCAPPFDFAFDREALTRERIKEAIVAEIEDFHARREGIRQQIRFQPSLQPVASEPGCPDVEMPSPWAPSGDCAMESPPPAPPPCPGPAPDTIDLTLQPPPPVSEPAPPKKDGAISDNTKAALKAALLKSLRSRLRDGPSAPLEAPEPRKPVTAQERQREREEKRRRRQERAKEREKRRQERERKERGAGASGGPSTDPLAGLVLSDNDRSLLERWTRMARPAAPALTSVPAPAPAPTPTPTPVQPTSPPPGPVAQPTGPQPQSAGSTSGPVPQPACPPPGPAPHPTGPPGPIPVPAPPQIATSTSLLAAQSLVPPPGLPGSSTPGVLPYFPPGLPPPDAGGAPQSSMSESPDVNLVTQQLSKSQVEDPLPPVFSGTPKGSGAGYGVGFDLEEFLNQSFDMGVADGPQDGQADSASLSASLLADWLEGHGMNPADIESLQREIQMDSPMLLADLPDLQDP

## O=C(NCCO[N+](=O)[O-])c1cccnc1
[1]
  outcome: inactive
[2]
  outcome: inactive
[3]
  outcome: inactive
[4]; [11]
  z-score: -0.335 (inactive) and 0.466 (inactive) and -0.214 (inactive)
[4]; [12]
  z-score: -0.979 and 0.348 and 0.117
[5]
  remaining NAD: 10 nM (inactive)
[6]
  z-score: 0.795 (inactive) and 0.02 (inactive) and 0.605 (inactive)

## CN(CCOc1ccc(NS(C)(=O)=O)cc1)CCc1ccc(NS(C)(=O)=O)cc1
[1]
  outcome: inactive
[2]
  outcome: inactive
[3]
  outcome: inactive
[7]
  outcome: inactive
[4]; [11]
  z-score: -0.0974 (inactive) and 0.133 (inactive) and -0.631 (inactive)
[4]; [12]
  z-score: -0.727 and -0.208 and -0.315
[6]
  z-score: 0.355 (inactive) and 0.06 (inactive) and 0.77 (inactive)

## Cc1ccc(S(=O)(=O)NC(=O)NN2CC3CCCC3C2)cc1 (stereo not given)
[1]
  outcome: inactive
[8]
  outcome: inactive
[3]
  outcome: inactive
[9]; [13]
  fold change: 0.889 (inactive) and 0.88 (inactive)
[9]; [14]
  fold change: 1.81 and 0.848 and 0.946
[9]; [15]
  cell count: 8400 and 8080 and 10300
[9]; [16]
  cell count: 9450 and 9180 and 11600
[4]; [11]
  z-score: -0.361 (inactive) and -0.892 (inactive) and 0.121 (inactive)
[4]; [12]
  z-score: 0.53 and -0.111 and 0.139
[5]
  remaining NAD: 10 nM (inactive)
[10]
  luciferase signal: 36 AU (inactive)
[6]
  z-score: 0.595 (inactive)

## Oc1ccc(OCc2ccccc2)cc1
[1]
  outcome: inactive
[2]
  outcome: inactive
[8]
  outcome: inactive
[9]; [13]
  fold change: 0.78 (inactive) and 0.903 (inactive)
[9]; [14]
  fold change: 1.95 and 0.958
[9]; [15]
  cell count: 2470 and 5720
[9]; [16]
  cell count: 3170 and 6340
[4]; [11]
  z-score: -0.263 (inactive) and 1.74 (inactive)
[4]; [12]
  z-score: 0.599 and -0.357
[5]
  remaining NAD: 10 nM (inactive)
[10]
  luciferase signal: 64 AU (inactive)

## COc1ccc2cc3[n+](cc2c1OC)CCc1cc2c(cc1-3)OCO2
[1]
  AC50: 18.6 µM (active)
[2]
  AC50: 23.5 µM (active)
[8]
  AC50: 18.6 µM (active)
[9]; [13]
  fold change: 0.92 (inactive) and 0.934 (inactive)
[9]; [14]
  fold change: 1.68 and 1.22
[9]; [15]
  cell count: 5700 and 4440
[9]; [16]
  cell count: 6200 and 4750
[4]; [11]
  z-score: 0.0209 (inactive)
[4]; [12]
  z-score: 0.259
[10]
  luciferase signal: 64 AU (inactive)

## CCOC(=O)[C@H](CCc1ccccc1)N[C@@H](C)C(=O)N1[C@H](C(=O)O)C[C@@H]2CCC[C@@H]21
[2]
  AC50: 16.6 µM (active)
[8]
  outcome: inactive
[3]
  outcome: inactive
[9]; [13]
  fold change: 0.911 (inactive) and 0.827 (inactive) and 0.868 (inactive)
[9]; [14]
  fold change: 1.49 and 3.09 and 1.08
[9]; [15]
  cell count: 9860 and 10700 and 9970
[9]; [16]
  cell count: 10800 and 13000 and 11500
[4]; [11]
  z-score: -0.258 (inactive) and 0.537
[4]; [12]
  z-score: -0.11 and 2.28
[5]
  remaining NAD: 10 nM (inactive)
[10]
  luciferase signal: 316 AU (inactive)
[6]
  z-score: 2.63 (inactive) and 0.46 (inactive)

## CC(=O)N(O)CCCCCNC(=O)CCC(=O)N(O)CCCCCNC(=O)CCC(=O)N(O)CCCCCN
[1]
  AC50: 13.2 µM (active)
[3]
  outcome: inactive
[9]; [13]
  fold change: 0.985 (inactive) and 0.882 (inactive) and 0.874 (inactive)
[9]; [14]
  fold change: 1.2 and 0.413 and 4.36
[9]; [15]
  cell count: 4610 and 9190 and 10300
[9]; [16]
  cell count: 4680 and 10400 and 11800
[4]; [11]
  z-score: -0.752 (inactive) and -0.803 (inactive)
[4]; [12]
  z-score: -0.313 and -1.18
[5]
  remaining NAD: 10 nM (inactive)
[10]
  luciferase signal: 40 AU (inactive)
[6]
  z-score: 0.76 (inactive)
